According to the supplement of paper PMC13380429:

Test system: Vero E6 infected with SARS-CoV-2
Experiment: inhibition of SARS-CoV-2 cytopathic effect; higher = more antiviral protection, active = above 15
Conditions: 48 h

SMILES | inhibition of SARS-CoV-2 cytopathic effect (1 nM) | inhibition of SARS-CoV-2 cytopathic effect (8.33 nM) | inhibition of SARS-CoV-2 cytopathic effect (100 nM) | inhibition of SARS-CoV-2 cytopathic effect (833.33 nM) | inhibition of SARS-CoV-2 cytopathic effect (10000 nM)
O=C(N/N=C/c1ccc([N+](=O)[O-])o1)c1cc([N+](=O)[O-])cc([N+](=O)[O-])c1O [nifursol] | 0.19% (inactive) | 3.21% (inactive) | 2.56% (inactive) | 2.62% (inactive) | 2.82% (inactive)
C=C1C(=O)[C@]23[C@H](O)[C@H]1CC[C@H]2[C@@]12CO[C@]3(O)[C@@H](O)[C@@H]1C(C)(C)CC[C@@H]2O [Oridonin (Isodonol)] | -0.74% (inactive) | 1.14% (inactive) | 0.8% (inactive) | 3.78% (inactive) | 43.5% (active)
Cc1cccc(Oc2cnc(=O)[nH]c2)c1 [tolimidone] | -0.32% (inactive) | -2.84% (inactive) | -2.12% (inactive) | -13.1% (inactive) | 0.88% (inactive)
C#C[C@]1(OC(=O)CCCCCC)CC[C@H]2[C@@H]3CCC4=CC(=O)CC[C@@H]4[C@H]3CC[C@@]21C [norethisterone-enanthate] | 2.31% (inactive) | 0.16% (inactive) | 0.91% (inactive) | -1.87% (inactive) | -1.58% (inactive)
CCCCC(CC)CCC(CC(C)C)OS(=O)(=O)O (stereo not given) [sodium-tetradecyl-sulfate] | 3.58% (inactive) | 3.18% (inactive) | 2.64% (inactive) | 1.74% (inactive) | 3.12% (inactive)
Cc1ccnc2c1CCCC2C(N)=S (stereo not given) [isotiquimide] | 2.13% (inactive) | 1.38% (inactive) | 1.08% (inactive) | 1.85% (inactive) | 2.59% (inactive)
COc1ccc2cc1Oc1ccc(cc1)C[C@H]1c3cc(c(OC)cc3CCN1C)Oc1c(OC)c(OC)cc3c1[C@H](C2)N(C)CC3 [tetrandrine] | -2.72% (inactive) | -0.14% (inactive) | -1.04% (inactive) | -2.19% (inactive) | 69.3% (active)
O=C1c2c(O)cccc2Cc2cccc(O)c21 [anthralin] | -1.32% (inactive) | -2.05% (inactive) | 0.93% (inactive) | -2.71% (inactive) | -1.19% (inactive)
O=[N+]([O-])c1cc([N+](=O)[O-])c(/C=C/c2ccc(Cl)c(Cl)c2)cc1/C=C/c1ccc(Cl)c(Cl)c1 | 2% (inactive) | 1.02% (inactive) | -3.12% (inactive) | -5.26% (inactive) | -2.22% (inactive)
C[C@H](NCc1ccc(OCc2ccccc2F)cc1)C(N)=O [priralfinamide] | -0.13% (inactive) | 7.24% (inactive) | 6.27% (inactive) | 0.58% (inactive) | -1.48% (inactive)
COc1cccc(N2CCN(C3=Nc4c(F)cccc4[C@H](CC(=O)O)N3c3cc(C(F)(F)F)ccc3OC)CC2)c1 [letermovir] | -1.18% (inactive) | 0.62% (inactive) | 0.16% (inactive) | 0.96% (inactive) | 1.82% (inactive)
CNCC(=O)O [sarcosine] | 0.02% (inactive) | 0.73% (inactive) | 0.05% (inactive) | 2.03% (inactive) | 0.53% (inactive)
Cn1c(=O)c2c(ncn2CCO)n(C)c1=O [etofylline] | 0.6% (inactive) | 0.32% (inactive) | -0.66% (inactive) | -1.82% (inactive) | -1.01% (inactive)
NS(=O)(=O)c1cc(C(=O)O)c(NCc2ccco2)cc1Cl [furosemide] | -1.05% (inactive) | 1.27% (inactive) | -1.4% (inactive) | 0.41% (inactive) | 2.18% (inactive)
O=P(O)(O)C(O)(Cn1ccnc1)P(=O)(O)O [zoledronic-acid] | -0.24% (inactive) | 2.18% (inactive) | 1.88% (inactive) | 0.51% (inactive) | -0.12% (inactive)
C=CC(=O)Nc1cccc(Nc2nc(Nc3ccc(OCCOC)cc3)ncc2F)c1 | -0.6% (inactive) | 2.81% (inactive) | 0.54% (inactive) | -6.55% (inactive) | -11.3% (inactive)
CCN1C(=O)NC(c2ccccc2)C1=O (stereo not given) [ethotoin] | 0.06% (inactive) | 4.06% (inactive) | 2.41% (inactive) | 2.46% (inactive) | -0.15% (inactive)
COc1cc2/c(=N/c3ccc(Br)cc3F)nc[nH]c2cc1OCC1CCN(C)CC1 [vandetanib] | -1.28% (inactive) | 2.63% (inactive) | -1.67% (inactive) | -6.04% (inactive) | -3.93% (inactive)
Cc1cc2c(OCC(CNC(C)(C)C)OC(=O)c3ccccc3)cccc2[nH]1 (stereo not given) [bopindolol] | -0.9% (inactive) | -1.91% (inactive) | -0.64% (inactive) | 0.54% (inactive) | 0.29% (inactive)
NCCCNCCCCNCCCN [spermine] | 1.74% (inactive) | -5.72% (inactive) | -0.71% (inactive) | -2% (inactive) | 2.37% (inactive)

SMILES | inhibition of SARS-CoV-2 cytopathic effect (1 nM) | inhibition of SARS-CoV-2 cytopathic effect (8.33 nM) | inhibition of SARS-CoV-2 cytopathic effect (100 nM) | inhibition of SARS-CoV-2 cytopathic effect (833.33 nM) | inhibition of SARS-CoV-2 cytopathic effect (10000 nM)
CC(C)C(=O)Nc1ccc([N+](=O)[O-])c(C(F)(F)F)c1 [flutamide] | -1.61% (inactive) | -1.6% (inactive) | -3.44% (inactive) | -2.92% (inactive) | -5.12% (inactive)
CCOC(=O)OC(C)OC(=O)[C@@H]1N2C(=O)[C@@H](NC(=O)[C@H](N)c3ccccc3)[C@H]2SC1(C)C (stereo not given in full) [bacampicillin] | 8.5% (inactive) | 1.16% (inactive) | -0.89% (inactive) | -1.91% (inactive) | -2.49% (inactive)
O=C(c1ccc(Nc2nccc(-c3cc4ccccc4s3)n2)cc1)N1CCC(N2CCCC2)CC1 | 2.48% (inactive) | 3.16% (inactive) | -1.73% (inactive) | 2.79% (inactive) | -18.6% (inactive)
CCC(CC)CC1(C(=O)Nc2ccccc2SC(=O)C(C)C)CCCCC1 [dalcetrapib] | -1.76% (inactive) | -0.46% (inactive) | -1.34% (inactive) | -4.44% (inactive) | -2.5% (inactive)
CC#C[C@@H](CC(=O)O)c1ccc(OCc2cccc(-c3ccc(C(F)(F)F)cc3)c2)cc1 | -0.29% (inactive) | 1.42% (inactive) | -0.33% (inactive) | 2.32% (inactive) | 4.27% (inactive)
NC(=O)c1cccc(-c2cccc(OC(=O)NC3CCCCC3)c2)c1 | 1.14% (inactive) | 3.25% (inactive) | 1.96% (inactive) | 1.41% (inactive) | 1.6% (inactive)
Cn1c2cc([S+](C)[O-])sc2c2cnn(Cc3cccc(N)c3)c(=O)c21 (stereo not given) | -0.28% (inactive) | -0.88% (inactive) | 5.04% (inactive) | 3.73% (inactive) | 4.31% (inactive)
COc1cccc(Nc2ncnn3ccc(CN4CC[C@@H](N)[C@H](O)C4)c23)c1 | -0.26% (inactive) | 0.1% (inactive) | -6.81% (inactive) | -16.4% (inactive) | -22.6% (inactive)
CN[C@H](CNC(=O)N1CCC[C@@H]([C@@H](OCCNC(=O)OC)c2cccc(Cl)c2)C1)C[C@H]1CCCOC1 | 1.34% (inactive) | -1.3% (inactive) | 1.14% (inactive) | -0.1% (inactive) | 3.16% (inactive)
O=C(O)P(=O)(O)O [foscarnet] | 3.44% (inactive) | 3.89% (inactive) | 2.56% (inactive) | 0.33% (inactive) | 0.71% (inactive)
O=c1[nH]nc2c3c(cccc13)N=C(CN1Cc3ccccc3C1)N2 | 0.7% (inactive) | -0.79% (inactive) | 0.78% (inactive) | 0.24% (inactive) | 1.13% (inactive)
Cc1c(OCC(F)(F)F)ccnc1C[S+]([O-])c1nc2ccccc2[nH]1 (stereo not given) [lansoprazole] | 3.22% (inactive) | 0.73% (inactive) | -0.31% (inactive) | -1.96% (inactive) | -1.14% (inactive)
CCN(CC)CC1CCN(c2ncc3ncnc(Nc4ccc(F)c(Cl)c4)c3n2)CC1 | 1.37% (inactive) | 1.44% (inactive) | -3% (inactive) | -7.12% (inactive) | 21.6% (active)
O=C(Nc1cccnc1)N1CCC(Cc2cccc(Oc3ccc(C(F)(F)F)cn3)c2)CC1 | 0.55% (inactive) | -2.38% (inactive) | -1.02% (inactive) | 3.15% (inactive) | -28.6% (inactive)
CC(C)c1nc(CN(C)C(=O)N[C@H](C(=O)N[C@@H](Cc2ccccc2)C[C@H](O)[C@H](Cc2ccccc2)NC(=O)OCc2cncs2)C(C)C)cs1 [ritonavir] | 0.04% (inactive) | 0.25% (inactive) | -0.08% (inactive) | 3.37% (inactive) | 0.85% (inactive)
CCCCCCCCCCCCCCOc1ccc(C(=O)O)o1 | -3.57% (inactive) | 0.74% (inactive) | 1.46% (inactive) | -0.07% (inactive) | 2.73% (inactive)
CCc1cccc2c3c([nH]c12)C(CC)(CC(=O)O)OCC3 (stereo not given) [etodolac] | -3.24% (inactive) | -2.14% (inactive) | -2.22% (inactive) | -1.67% (inactive) | -0.69% (inactive)
C[C@H](Cc1ccc2c(c1)OC(C(=O)O)(C(=O)O)O2)NC[C@H](O)c1cccc(Cl)c1 | 0.95% (inactive) | 3.71% (inactive) | -1.72% (inactive) | -1.35% (inactive) | 2.18% (inactive)
CO[C@H]1/C=C/O[C@@]2(C)Oc3c(C)c(O)c4c(O)c(c(/C=N/N=C/N5CCCCC5)c(O)c4c3C2=O)NC(=O)/C(C)=C\C=C\[C@H](C)[C@H](O)[C@@H](C)[C@@H](O)[C@@H](C)[C@H](OC(C)=O)[C@@H]1C | 5.27% (inactive) | 5.73% (inactive) | 6.01% (inactive) | 4.61% (inactive) | 3.27% (inactive)
